# Laboratory results: PubChem BioAssay AID1159580 (chemical genetic matrix, 2015)
# The whole screen tested about 5,500 compounds, of which about 2,000 (36%) were called active. Another 18% or so got no clear call; they are omitted. The list shows a part of the results. Values without a mark were called inactive. Rule as the data show it: active = normalized growth mostly below about 0.91 (no sharp cut-off); inconclusive = no clear call, values can overlap the other calls; inactive = mostly above about 0.92.
# Assay: chemical genetic growth profiling, strain panel (AID 1159580);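 also: tested at 20 µM; growth read once vehicle control cultures reached saturation at 30 °C; 1 = growth at the plate median or of vehicle wells; lower values mean less growth of the strain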
# Conditions: S. cerevisiae deletion strains, growth OD
# [1] = locus YBR021W, strain FUR4, hits give low values
# [2] = locus YBR229C, strain ROT2, hits give low values
# [3] = locus YCL029C, strain bik1, hits give low values
# [4] = locus YDL035C, strain GPR1, hits give low values
# [5] = locus YDL074C, strain BRE1, hits give low values
# [6] = locus YDL101C, strain DUN1, hits give low values
# [7] = locus YDL185W, strain tfp1, hits give low values
# [8] = locus YDL192W, strain arf1, hits give low values
# [9] = locus YDR101C, strain arx1, hits give low values
# [10] = locus YDR162C, strain NBP2, hits give low values
# [11] = locus YDR318W, strain mcm21, hits give low values
# [12] = locus YDR388W, hits give low values
# [13] = locus YDR502C, strain sam2, hits give low values
# [14] = locus YEL061C, strain CIN8, hits give low values
# [15] = locus YER110C, hits give low values
# [16] = locus YER155C, strain BEM2, hits give low values
# [17] = locus YER167W, strain BCK2, hits give low values
# [18] = locus YGL078C, strain dbp3, hits give low values
# [19] = locus YGL086W, strain mad1, hits give low values
# [20] = locus YGL248W, strain PDE1, hits give low values
# [21] = locus YGR135W, strain pre9, hits give low values
# [22] = locus YGR252W, strain gcn5, hits give low values
# [23] = locus YHR030C, strain SLT2, hits give low values
# [24] = locus YHR079C, strain IRE1 (second series), hits give low values
# [25] = locus YHR094C, strain hxt1, hits give low values
# [26] = locus YHR129C, strain ARP1, hits give low values
# [27] = locus YHR200W, strain rpn10, hits give low values
# [28] = locus YIL066C, strain RNR3, hits give low values
# [29] = locus YIL073C, strain SPO22, hits give low values
# [30] = locus YIL125W, strain kgd1, hits give low values
# [31] = locus YIR030C, strain dcg1, hits give low values
# [32] = locus YJL095W, strain BCK1, hits give low values
# [33] = locus YJL134W, strain LCB3, hits give low values
# [34] = locus YJL168C, strain set2, hits give low values
# [35] = locus YJL187C, strain SWE1 (second series), hits give low values
# [36] = locus YJR043C, strain POL32, hits give low values
# [37] = locus YJR075W, strain HOC1, hits give low values
# [38] = locus YKL009W, strain mrt4, hits give low values
# [39] = locus YKL068W, hits give low values
# [40] = locus YKL085W, strain MDH1 (second series), hits give low values
# [41] = locus YKL085W, strain MDH1, hits give low values
# [42] = locus YKR001C, strain vps1, hits give low values
# [43] = locus YLR039C, strain RIC1, hits give low values
# [44] = locus YLR058C, strain SHM2, hits give low values
# [45] = locus YLR102C, strain apc9, hits give low values
# [46] = locus YLR262C, strain YPT6, hits give low values
# [47] = locus YLR268W, strain sec22, hits give low values
# [48] = locus YLR330W, strain CHS5, hits give low values
# [49] = locus YLR342W, strain FKS1 (second series), hits give low values
# [50] = locus YLR371W, strain rom2, hits give low values
# [51] = locus YLR418C, strain cdc73, hits give low values
# [52] = locus YML016C, strain PPZ1, hits give low values
# [53] = locus YML032C, strain rad52, hits give low values
# [54] = locus YML124C, strain tub3, hits give low values
# [55] = locus YMR078C, strain ctf18, hits give low values
# [56] = locus YMR223W, strain ubp8, hits give low values
# [57] = locus YMR307W, strain GAS1, hits give low values
# [58] = locus YNL067W, strain RPL9B, hits give low values
# [59] = locus YNL128W, strain TEP1, hits give low values
# [60] = locus YNL153C, strain GIM3, hits give low values
# [61] = locus YNL233W, strain BNI4, hits give low values
# [62] = locus YNL250W, strain rad50, hits give low values
# [63] = locus YNL271C, strain bni1, hits give low values
# [64] = locus YNL298W, strain CLA4, hits give low values
# [65] = locus YNL307C, strain MCK1, hits give low values
# [66] = locus YNL322C, strain KRE1, hits give low values
# [67] = locus YNR052C, strain pop2, hits give low values
# [68] = locus YOL147C, strain pex11, hits give low values
# [69] = locus YOR061W, strain CKA2, hits give low values
# [70] = locus YOR069W, strain VPS5, hits give low values
# [71] = locus YOR136W, strain idh2, hits give low values
# [72] = locus YOR144C, strain elg1, hits give low values
# [73] = locus YOR184W, strain ser1, hits give low values
# [74] = locus YOR316C, strain cot1, hits give low values
# [75] = locus YPL055C, strain LGE1, hits give low values
# [76] = locus YPR119W, strain clb2, hits give low values
# [77] = locus YPR141C, strain kar3, hits give low values
# [78] = locus YPR163C, strain tif3, hits give low values
# [79] = locus YPR167C, strain met16, hits give low values
# [80] = strain wtn01, hits give low values
structure (smiles),measurement,setting,value
COc1ccc(-c2coc3c(OC)c(OC)ccc3c2=O)cc1,normalized growth,[1],0.728 (active)
same,normalized growth,[2],0.996
same,normalized growth,[3],0.998
same,normalized growth,[4],0.963
same,normalized growth,[5],0.917
same,normalized growth,[6],0.969
same,normalized growth,"locus YDL134C, strain PPH21, hits give low values",0.924
same,normalized growth,[7],1.01
same,normalized growth,[8],0.997
same,normalized growth,[9],0.985
same,normalized growth,[10],0.875
same,normalized growth,[11],0.988
same,normalized growth,[12],1
same,normalized growth,[13],0.986
same,normalized growth,[14],0.986
same,normalized growth,[15],1.01
same,normalized growth,[16],0.988
same,normalized growth,[17],0.974
same,normalized growth,[18],1
same,normalized growth,[19],0.958
same,normalized growth,[20],0.957
same,normalized growth,[21],0.968
same,normalized growth,"locus YGR229C, strain SMI1, hits give low values",0.787 (active)
same,normalized growth,[22],0.82
same,normalized growth,[23],0.984
same,normalized growth,[24],1.01
same,normalized growth,[25],1.01
same,normalized growth,[26],0.983
same,normalized growth,[27],1.01
same,normalized growth,[28],0.925
same,normalized growth,[29],0.99
same,normalized growth,[30],1
same,normalized growth,[31],0.998
same,normalized growth,[32],0.838
same,normalized growth,[33],0.995
same,normalized growth,[34],1.01
same,normalized growth,[35],0.957
same,normalized growth,[36],0.899
same,normalized growth,[37],0.95
same,normalized growth,[38],0.988
same,normalized growth,[39],1
same,normalized growth,[40],0.994
same,normalized growth,[41],0.994
same,normalized growth,[42],0.948
same,normalized growth,[43],0.907
same,normalized growth,[44],0.974
same,normalized growth,[45],1.01
same,normalized growth,[46],0.906
same,normalized growth,[47],0.953
same,normalized growth,[48],0.972
same,normalized growth,[49],0.912
same,normalized growth,[50],1.01
same,normalized growth,[51],0.879
same,normalized growth,[52],0.993
same,normalized growth,[53],0.995
same,normalized growth,[54],0.997
same,normalized growth,[55],1.02
same,normalized growth,[56],1.01
same,normalized growth,"locus YMR263W, strain SAP30, hits give low values",0.931
same,normalized growth,[57],0.834
same,normalized growth,[58],0.941
same,normalized growth,[59],0.973
same,normalized growth,[60],0.955
same,normalized growth,[61],0.884
same,normalized growth,[62],1.03
same,normalized growth,[63],0.997
same,normalized growth,[64],0.997
same,normalized growth,[65],0.96
same,normalized growth,[66],0.98
same,normalized growth,[67],1.01
same,normalized growth,"locus YOL012C, strain htz1",1.11
same,normalized growth,[68],0.989
same,normalized growth,[69],0.995
same,normalized growth,[70],0.998
same,normalized growth,[71],1
same,normalized growth,[72],0.994
same,normalized growth,[73],0.917
same,normalized growth,[74],1
same,normalized growth,[75],0.888
same,normalized growth,[76],1.02
same,normalized growth,[77],1
same,normalized growth,[78],0.999
same,normalized growth,[79],1
same,normalized growth,[80],0.988
COc1ccc(-c2coc3c(OC)c(OC)cc(OC)c3c2=O)cc1,normalized growth,"locus YAL013W, strain DEP1, hits give low values",0.977
same,normalized growth,[1],0.875
same,normalized growth,[2],0.998
same,normalized growth,[3],1
same,normalized growth,[4],0.985
same,normalized growth,[5],0.961
same,normalized growth,[6],0.993
same,normalized growth,[7],0.992
same,normalized growth,[8],0.991
same,normalized growth,[9],0.983
same,normalized growth,"locus YDR150W, strain NUM1, hits give low values",0.991
same,normalized growth,[10],0.893
same,normalized growth,[11],0.978
same,normalized growth,[12],1.01
same,normalized growth,[13],0.982
same,normalized growth,[14],1
same,normalized growth,[15],0.995
same,normalized growth,[16],0.998
same,normalized growth,[17],0.977
same,normalized growth,[18],1
same,normalized growth,[19],0.974
same,normalized growth,[20],0.979
same,normalized growth,"locus YGR078C, strain PAC10, hits give low values",0.94
same,normalized growth,[21],0.969
same,normalized growth,[22],0.848
same,normalized growth,[23],0.997
same,normalized growth,[24],0.993
same,normalized growth,[25],0.996
same,normalized growth,[26],0.995
same,normalized growth,[27],0.985
same,normalized growth,[28],0.951
same,normalized growth,[29],0.973
same,normalized growth,[30],0.992
same,normalized growth,[31],1.01
same,normalized growth,[32],0.899
same,normalized growth,[33],1
same,normalized growth,[34],0.995
same,normalized growth,[35],0.971
same,normalized growth,[36],0.964
same,normalized growth,[37],0.974
same,normalized growth,[38],0.981
same,normalized growth,[39],1.02
same,normalized growth,[40],0.993
same,normalized growth,[41],0.993
same,normalized growth,"locus YKL190W, strain CNB1, hits give low values",0.986
same,normalized growth,[42],0.903
same,normalized growth,[43],0.928
same,normalized growth,[44],0.983
same,normalized growth,[45],0.993
same,normalized growth,[46],0.904
same,normalized growth,[47],0.952
same,normalized growth,[48],1
same,normalized growth,[49],0.924
same,normalized growth,[50],0.993
same,normalized growth,[51],0.884
same,normalized growth,[52],1
same,normalized growth,[53],0.999
same,normalized growth,[54],0.994
same,normalized growth,[55],1.01
same,normalized growth,[56],0.994
same,normalized growth,[57],0.83
same,normalized growth,[58],0.964
same,normalized growth,[59],0.998
same,normalized growth,[60],0.978
same,normalized growth,[61],0.914
same,normalized growth,[62],1.02
same,normalized growth,[63],1
same,normalized growth,[64],1.01
same,normalized growth,[65],0.968
same,normalized growth,[66],0.985
same,normalized growth,[67],1.02
same,normalized growth,"locus YOL012C, strain htz1",1.15
same,normalized growth,[68],0.982
same,normalized growth,[69],0.998
same,normalized growth,[70],1.01
same,normalized growth,[71],0.987
same,normalized growth,[72],0.991
same,normalized growth,[73],0.938
same,normalized growth,[74],0.999
same,normalized growth,[75],0.904
same,normalized growth,"locus YPL241C, strain CIN2, hits give low values",0.995
same,normalized growth,[76],0.987
same,normalized growth,[77],1
same,normalized growth,[78],0.985
same,normalized growth,[79],0.985
same,normalized growth,[80],0.972
